Inconclusive results are not listed. A call without a number means that no potency is given here. The source made the active and inactive calls. Calls come from the whole dose curve; as a rule, active = well fitted curve in the direction sought with a large enough effect; inconclusive = small, poorly fitted or top-dose-only effect, or another doubt; inactive = no such curve, though single readings can be large; an effect the other way counts as inactive or inconclusive.
Legend:
[1] = tested on: Zika virus NS2B-NS3 protease (linked construct); assay: Primary screen NINDS Rhodamine qHTS for Zika virus inhibitors (AID 1347160); note: nearly all actives have a fitted effect of over 55% in size; note: potency is the fitted concentration of half-maximal effect
Outline: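 Rhodamine110-peptide cleavage (1.5 µM substrate) by 25 nM linked NS2B-NS3 enzyme at pH 8.0 (Tris, Tween 20), after 15 min RT preincubation with compounds; 15-min fluorescence change normalized to controls and Hill-fitted.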

[2] = molecular target: Calcium and integrin-binding protein 1 (Homo sapiens) (UniProt Q99828); assay: Primary qHTS for Identification of Calcium Integrin Binding Protein 1 (CIB1) Competitor (AID 1508620);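 note: GST tagged CIB1 binding a fluorescein labelled alphaIIb integrin peptide tracer; top concentration of the series differs between compounds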
Sequence of Calcium and integrin-binding protein 1 (Homo sapiens) (Q99828 whole entry, looked up): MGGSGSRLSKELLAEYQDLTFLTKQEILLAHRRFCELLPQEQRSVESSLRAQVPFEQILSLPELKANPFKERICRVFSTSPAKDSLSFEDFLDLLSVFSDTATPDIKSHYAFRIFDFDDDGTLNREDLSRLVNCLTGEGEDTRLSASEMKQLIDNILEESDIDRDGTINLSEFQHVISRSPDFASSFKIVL
Outline: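 Fluorescence polarization competition: CIB1-GST (1 uM final) preincubated with compound 15 min at room temperature, then FITC-labeled alphaIIb peptide (100 nM final) added for another 15 min. Polarization read at Ex 480/Em 540.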

[3] = Primary qHTS for inhibitors of nuclear receptor binding SET domain protein 2 (NSD2) in an isogenic RCH-ACV NSD2 p.E1099K mutant (9B) (AID 1645876); note: nearly all actives have a fitted effect of over 70% in size; note: potency is the fitted concentration of half-maximal effect
[4] = molecular target: Glutathione peroxidase 1 (Homo sapiens) (UniProt P07203); assay: Primary qHTS Assay for Inhibitors of Recombinant Selenoprotein Glutathione Peroxidase 1 (GPX1) (AID 1845191); note: nearly all actives have a fitted effect of over 65% in size
Sequence of Glutathione peroxidase 1 (Homo sapiens) (P07203 whole entry, looked up): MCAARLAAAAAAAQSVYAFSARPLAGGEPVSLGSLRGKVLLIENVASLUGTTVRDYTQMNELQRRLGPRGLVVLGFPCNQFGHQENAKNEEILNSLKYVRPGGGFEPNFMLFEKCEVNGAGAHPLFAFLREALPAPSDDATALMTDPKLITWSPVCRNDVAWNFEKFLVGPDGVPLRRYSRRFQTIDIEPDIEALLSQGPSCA
Outline: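 GPX1 10 nM, GR 100 nM, GSH 1 mM, NADPH 0.5 mM, CHP 0.5 mM (final). 30-min cpd preincubation, RT. Ex340/Em450 read t=0, t=15 min.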

[5] = molecular target: Luciferin 4-monooxygenase (Photinus pyralis) (UniProt P08659); assay: Primary firefly luciferase (FLuc) qHTS assay for identification of artifact compounds. (AID 1845220); note: nearly all actives have a fitted effect of over 60% in size
Outline: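 Reaction readout was CCD-imaged luminescence, taken 5 min after adding 10 nM purified firefly enzyme to compound-treated wells holding 10 uM luciferin and ATP in pH 7.6 buffer.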

[6] = Primary fluorescence-based thiol-reactive (MSTI) qHTS assay for identification of artifact compounds. (AID 1845221);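 note: thiol-reactive compounds lower the probe fluorescence signal; nearly all actives have a fitted effect of over 65% in size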
Outline: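 A multi-concentration qHTS design tested compounds against 4 uM MSTI, pH 7.4 phosphate-buffered saline. Plates were protected from light for 1 h at room temperature before imaging fluorescence.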

[7] = tested on: Nanoluciferase (engineered Oplophorus gracilirostris luciferase); assay: Primary Nanoluciferase (NLuc) qHTS assay for identification of artifact compounds. (AID 1845222);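 note: NLuc secreted into diluted conditioned medium of S16 cells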
Outline: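 Concentration-response data were obtained by luminescence after 5 min with Nano-Glo substrate at 1:100. The enzyme was diluted S16 NLuc-expressing cell medium, preincubated with compound for 15 min at RT. Curves were fitted with a 4-parameter Hill model.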

C33A = assay: Primary qHTS to identify gynecologic anti-cancer compounds using libraries of approved drugs and bioactive compounds (AID 1345084); settings: Gynecologic cancer cell panel viability, ATPlite luminescence, 48 h; series mostly up to 57.5 µM; note: nearly all actives have a fitted effect of over 55% in size; note: potency is the fitted concentration of half-maximal effect
Outline: (§1)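 ATP-based viability (ATPlite), 1,000 cells/well, 16 h pre-incubation, 48 h compound at 37 C, 5% CO2, 15 min RT before read.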

CASKI = assay: as above; settings: Gynecologic cancer cell panel viability, ATPlite luminescence, 48 h; series mostly up to 57.5 µM
Outline: as §1

Es-2 = assay: as above; settings: Gynecologic cancer cell panel viability, ATPlite luminescence, 48 h; series mostly up to 57.5 µM
Outline: as §1

HeLa = assay: as above; settings: Gynecologic cancer cell panel viability, ATPlite luminescence, 48 h; series mostly up to 57.5 µM
Outline: as §1

Hek293T = assay: as above; settings: Gynecologic cancer cell panel viability, ATPlite luminescence, 48 h, control line for the selectivity index; series mostly up to 57.5 µM
Outline: as §1

JEG-3 = assay: as above; settings: Gynecologic cancer cell panel viability, ATPlite luminescence, 48 h; series mostly up to 57.5 µM
Outline: as §1

OV90 = assay: as above; settings: Gynecologic cancer cell panel viability, ATPlite luminescence, 48 h; series mostly up to 57.5 µM
Outline: as §1

PA-1 = assay: as above; settings: Gynecologic cancer cell panel viability, ATPlite luminescence, 48 h; series mostly up to 57.5 µM
Outline: as §1

Tov-21-G = assay: as above; settings: Gynecologic cancer cell panel viability, ATPlite luminescence, 48 h; series mostly up to 57.5 µM
Outline: as §1

Tov112D = assay: as above; settings: Gynecologic cancer cell panel viability, ATPlite luminescence, 48 h; series mostly up to 57.5 µM
Outline: as §1

[8] = Primary qHTS for inhibitors of nuclear receptor binding SET domain protein 2 (NSD2) in an RCH-ACV wild type WT cells (2C) (AID 1645877); note: nearly all actives have a fitted effect of over 70% in size; note: potency is the fitted concentration of half-maximal effect
[9] = molecular target: Phospholipid hydroperoxide glutathione peroxidase GPX4 (Homo sapiens) (UniProt P36969); assay: Primary qHTS Assay for Inhibitors of Recombinant Selenoprotein Glutathione Peroxidase 4 (GPX4) (AID 1845192); settings: outcome: dose series up to 50 µM unless noted; note: nearly all actives have a fitted effect of over 65% in size
Sequence of Phospholipid hydroperoxide glutathione peroxidase GPX4 (Homo sapiens) (P36969 whole entry, looked up): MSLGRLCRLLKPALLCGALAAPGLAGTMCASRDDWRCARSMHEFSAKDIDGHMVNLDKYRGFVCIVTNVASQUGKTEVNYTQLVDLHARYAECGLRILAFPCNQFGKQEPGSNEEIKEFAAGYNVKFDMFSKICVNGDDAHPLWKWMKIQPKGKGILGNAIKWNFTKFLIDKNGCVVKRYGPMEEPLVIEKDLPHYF
Outline: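 qHTS, GR-coupled: GPX4 200 nM + cpd 30 min RT → GSH 1 mM, NADPH 0.5 mM, GR 100 nM → CHP 0.5 mM start; fluor 340/450 at t0 and t15 min; no-enzyme wells as control.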

[10] = Primary redox qHTS assay for identification of artifact compounds. (AID 1845223)
Outline: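 Redox-cycling detection via DTT (250 uM final) oxidation coupled to Amplex Red (25 uM)/HRP (250 mU/mL) in HBSS. 15 min preincubation plus 30 min after DTT, room temperature. Ex/Em 525/598 nm; 4-parameter Hill fit against DMSO and 10 uM DA3003.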

SMILES	Potency [1]	outcome [2]	Potency [3]	Potency [4]	Potency [5]	Potency [6]	Potency [7]	Potency (C33A)	Potency (CASKI)	Potency (Es-2)	Potency (HeLa)	Potency (Hek293T)	Potency (JEG-3)	Potency (OV90)	Potency (PA-1)	Potency (Tov-21-G)	Potency (Tov112D)	Potency [8]	Potency [9]	Potency [10]
CO[C@@H]1[C@@H](O[C@H]2O[C@@H](C)[C@H](O[C@@H]3C[C@](C)(O)[C@H](O)[C@@H](C)O3)[C@@H](N(C)C)[C@@H]2O)[C@@H](CC=O)C[C@@H](C)[C@@H](O[C@H]2CC[C@H](N(C)C)[C@H](C)O2)/C=C/C=C/C[C@@H](C)OC(=O)C[C@H]1O	inactive	inactive	inactive	inactive	inactive	inactive	inactive	inactive	inactive	inactive	inactive	inactive	inactive	inactive	inactive	inactive	inactive			
CN(C)C(=O)c1cc2cnc(Nc3ccc(N4CCNCC4)cn3)nc2n1C1CCCC1	inactive	inactive	4.09 µM (active)	inactive	inactive		inactive	inactive	inactive	inactive	inactive	inactive	inactive	inactive		inactive	inactive	5.15 µM (active)	inactive	inactive
COc1c(N2CC3CCCNC3C2)c(F)cc2c(=O)c(C(=O)O)cn(C3CC3)c12 (stereo not given)	inactive	inactive	inactive		inactive	inactive	inactive	inactive	inactive	inactive	inactive	inactive	inactive	inactive	inactive	inactive	inactive	inactive		
Cc1cc(C)c(NC(=O)N(Cc2ccc3c(c2)Cc2ccccc2-3)C2CCCCCC2)c(C)c1	inactive	inactive	inactive	inactive	inactive	inactive	inactive	inactive	inactive	inactive	inactive	inactive	inactive	inactive	inactive	inactive	inactive	inactive	inactive	inactive
Cc1cc(C)c(-c2csc(NC(=O)c3ccccc3)n2)c(C)c1	inactive	inactive	4.09 µM (active)	inactive	inactive	inactive	inactive			inactive	inactive		inactive	inactive		inactive		4.09 µM (active)		inactive
CCN(CC)Cc1cccc(/C=C/c2nc3ccc(F)cc3c(=O)n2-c2ccccc2Cl)n1	inactive	inactive	14.5 µM (active)	inactive	inactive	inactive		inactive	inactive	inactive	inactive	inactive	inactive					12.9 µM (active)	inactive	inactive
CCNC(=O)[C@@H]1CCCN1C(=O)[C@H](CCCN=C(N)N)NC(=O)[C@H](CC(C)C)NC(=O)[C@@H](CC(C)C)NC(=O)[C@H](Cc1ccc(O)cc1)NC(=O)[C@H](CO)NC(=O)[C@H](Cc1c[nH]c2ccccc12)NC(=O)[C@H](Cc1cnc[nH]1)NC(=O)[C@@H]1CCC(=O)N1	inactive	inactive	inactive		inactive	inactive	inactive	inactive	inactive	inactive	inactive	inactive	inactive	inactive	inactive	inactive	inactive	inactive	inactive	
CC1OC2O[C@H]3[C@@H](OCC(O)[C@H]3O)OC(=O)C34CCC(C)(C)CC3C3=CCC5C6(C)CC(O)C(OC7OC(CO)C(O)C(O)C7O[C@@H]7OC[C@H](OC(=O)CC(C)(O)CC(=O)OC1C(OC1OCC(O)C(O)C1O)C2O)[C@@H](O)[C@H]7O)C(C)(CO)C6CCC5(C)C3(C)CC4 (stereo not given in full)	inactive	inactive	8.93 µM (active)	inactive	inactive	inactive			inactive		inactive	inactive						4.47 µM (active)	inactive	inactive
CCC(=O)c1cc(-c2ccc(Cl)cc2)n(-c2ccc(S(N)(=O)=O)cc2)c1C	inactive	inactive	23 µM (active)	inactive	inactive	inactive	inactive	inactive	inactive	inactive	inactive	inactive	inactive	inactive	inactive	inactive	inactive	16.3 µM (active)	inactive	
CN(CC(=O)N(Cc1ccc(C2CCCCC2)cc1)c1ccc(C(=O)O)cc1)S(=O)(=O)c1c(F)c(F)c(F)c(F)c1F	2.82 µM (active)	inactive	7.28 µM (active)	inactive	inactive	inactive	inactive			inactive			25.1 µM (active)					4.59 µM (active)	inactive	inactive
Cc1cc(CN)cc(C)c1NC(=O)c1ccc(-c2cc(Cl)ccc2Cl)o1	inactive	inactive	18.3 µM (active)	inactive	inactive	inactive	inactive	inactive	inactive	inactive	inactive	inactive	inactive	inactive	inactive	inactive	inactive	9.16 µM (active)	inactive	inactive
CNCCN(C)Cc1cn[nH]c1-c1ccc(OC2CC(OCCC3CCOCC3)C2)cc1 (stereo not given)		inactive		inactive															inactive	
O=C(CC1NCCC[C@H]1O)Cn1cnc2cc(Br)c(Cl)cc2c1=O (stereo not given in full)	inactive	inactive	inactive		inactive		inactive	inactive	inactive	inactive	inactive	inactive	inactive	inactive		inactive	inactive			inactive

— PubChem BioAssay (NCATS)
